For assay [1], the system named is PRMT1 (protein arginine N-methyltransferase 1). As to the kind of experiment: small molecules binding arginine methyltransferase PRMT1 – biochemical, small-molecule microarray, 635 nm fluorescence, primary screen (AID 1088).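 Further: binding of Prmt1 protein to compounds spotted on small-molecule microarray slides.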 The settings on record: higher = more signal.
Assay [2] is described as follows: growth effects on S. cerevisiae YJM789 – YJM789 clinical isolate, OD600, 24 h, basal, primary screen (AID 1089).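 Further: growth of clinical yeast isolate S. cerevisiae YJM 789 seeded 1000 cells per well; test concentration not given here.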 The settings on record: higher = more signal, called active from +8 up or from −8 down.
Assay [3] in a line: S. pombe growth modifiers, basal conditions – strain 972, OD600, 24 h, no modulator, primary screen (AID 1090).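 Further: basal condition with compound alone and no growth modifier present; test concentration not given here.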 The note with it: S. pombe 972 growth, higher = more signal, called active from +8 up or from −8 down.
Assay [4] is described as follows: budding yeast growth modifiers under rapamycin – strain BY4716, OD600, 96 h, primary screen (AID 1091). Further: test concentration not given here. The note with it: S. cerevisiae BY4716 + rapamycin, higher = more signal, called active from +8 up or from −8 down.
In assay [5] the target is Torsin-1A-interacting protein 2 (Homo sapiens) (UniProt Q8NFQ8). Put plainly: small molecules binding lysate-expressed LULL1 – cell lysate, human LULL1 lysate, 635/667 nm fluorescence, primary screen (AID 1092).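 Further: probe is lysate of COS7 cells overexpressing human LULL1; score merges per-feature 667 nm fluorescence with signal-to-noise.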 The settings on record: small-molecule microarray, hLULL1 lysate binding, 635 nm fluorescence; higher = more signal.
The nature of assay [6]: optical density change of DRC41 E. coli – strain DRC41, OD650, 24 h, E. coli filamentation project, primary screen (AID 1093).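 Further: MC1000 strain lacking acrAB efflux and sulA so SOS filamentation is blocked; test concentration not given here.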 The settings on record: E. coli DRC41 growth, higher = more signal, called active from +8 up or from −8 down.
Assay [7] is described as follows: probe aLefty2 binding to arrayed compounds – biochemical, biotinylated probe, 635/667 nm fluorescence, primary screen (AID 1094).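 Further: score merges spot fluorescence near 667 nm with spot signal-to-noise ratio.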 The note with it: small-molecule microarray, higher = more signal.
Assay [8] deals with Noggin (protein binding on small-molecule microarray). Put plainly: small molecules binding Noggin protein – biochemical, 635/667 nm fluorescence, primary screen (AID 1095).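 Further: score merges 667 nm feature fluorescence with signal to noise over triplicate slides.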 The note with it: 635 nm fluorescence, higher = more signal.
The target of assay [9] is Neurogenic locus notch homolog protein 3 (Homo sapiens) (UniProt Q9UM47). As to the kind of experiment: small molecules binding NOTCH3 protein – biochemical, 635/667 nm fluorescence, primary screen (AID 1096). The note with it: small-molecule microarray, 635 nm fluorescence, higher = more signal.
The nature of assay [10]: probe aEGFR binding to arrayed compounds – biochemical, biotinylated probe, 635/667 nm fluorescence, primary screen (AID 1097).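 Further: probe is a biotinylated anti-EGFR antibody binding compounds printed on slides; score combines fluorescence near 667 nm and signal to noise of each spot.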 The settings on record: small-molecule microarray, higher = more signal.

Activity calls are given as the source filed them.

Chain of Torsin-1A-interacting protein 2 (Homo sapiens) (Q8NFQ8 whole entry, looked up): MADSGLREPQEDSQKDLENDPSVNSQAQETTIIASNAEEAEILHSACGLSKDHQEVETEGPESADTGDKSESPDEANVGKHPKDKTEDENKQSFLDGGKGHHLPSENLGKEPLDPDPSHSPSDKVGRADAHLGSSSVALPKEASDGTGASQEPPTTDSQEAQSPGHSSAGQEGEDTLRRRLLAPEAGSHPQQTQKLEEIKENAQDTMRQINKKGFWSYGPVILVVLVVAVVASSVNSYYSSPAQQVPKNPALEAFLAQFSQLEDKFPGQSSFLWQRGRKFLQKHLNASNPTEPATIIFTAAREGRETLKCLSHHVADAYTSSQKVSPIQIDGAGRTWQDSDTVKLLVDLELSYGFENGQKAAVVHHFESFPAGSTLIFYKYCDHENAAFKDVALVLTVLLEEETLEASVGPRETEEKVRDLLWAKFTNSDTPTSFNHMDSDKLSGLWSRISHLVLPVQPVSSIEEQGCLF
Chain of Neurogenic locus notch homolog protein 3 (Homo sapiens) (Q9UM47 whole entry, looked up): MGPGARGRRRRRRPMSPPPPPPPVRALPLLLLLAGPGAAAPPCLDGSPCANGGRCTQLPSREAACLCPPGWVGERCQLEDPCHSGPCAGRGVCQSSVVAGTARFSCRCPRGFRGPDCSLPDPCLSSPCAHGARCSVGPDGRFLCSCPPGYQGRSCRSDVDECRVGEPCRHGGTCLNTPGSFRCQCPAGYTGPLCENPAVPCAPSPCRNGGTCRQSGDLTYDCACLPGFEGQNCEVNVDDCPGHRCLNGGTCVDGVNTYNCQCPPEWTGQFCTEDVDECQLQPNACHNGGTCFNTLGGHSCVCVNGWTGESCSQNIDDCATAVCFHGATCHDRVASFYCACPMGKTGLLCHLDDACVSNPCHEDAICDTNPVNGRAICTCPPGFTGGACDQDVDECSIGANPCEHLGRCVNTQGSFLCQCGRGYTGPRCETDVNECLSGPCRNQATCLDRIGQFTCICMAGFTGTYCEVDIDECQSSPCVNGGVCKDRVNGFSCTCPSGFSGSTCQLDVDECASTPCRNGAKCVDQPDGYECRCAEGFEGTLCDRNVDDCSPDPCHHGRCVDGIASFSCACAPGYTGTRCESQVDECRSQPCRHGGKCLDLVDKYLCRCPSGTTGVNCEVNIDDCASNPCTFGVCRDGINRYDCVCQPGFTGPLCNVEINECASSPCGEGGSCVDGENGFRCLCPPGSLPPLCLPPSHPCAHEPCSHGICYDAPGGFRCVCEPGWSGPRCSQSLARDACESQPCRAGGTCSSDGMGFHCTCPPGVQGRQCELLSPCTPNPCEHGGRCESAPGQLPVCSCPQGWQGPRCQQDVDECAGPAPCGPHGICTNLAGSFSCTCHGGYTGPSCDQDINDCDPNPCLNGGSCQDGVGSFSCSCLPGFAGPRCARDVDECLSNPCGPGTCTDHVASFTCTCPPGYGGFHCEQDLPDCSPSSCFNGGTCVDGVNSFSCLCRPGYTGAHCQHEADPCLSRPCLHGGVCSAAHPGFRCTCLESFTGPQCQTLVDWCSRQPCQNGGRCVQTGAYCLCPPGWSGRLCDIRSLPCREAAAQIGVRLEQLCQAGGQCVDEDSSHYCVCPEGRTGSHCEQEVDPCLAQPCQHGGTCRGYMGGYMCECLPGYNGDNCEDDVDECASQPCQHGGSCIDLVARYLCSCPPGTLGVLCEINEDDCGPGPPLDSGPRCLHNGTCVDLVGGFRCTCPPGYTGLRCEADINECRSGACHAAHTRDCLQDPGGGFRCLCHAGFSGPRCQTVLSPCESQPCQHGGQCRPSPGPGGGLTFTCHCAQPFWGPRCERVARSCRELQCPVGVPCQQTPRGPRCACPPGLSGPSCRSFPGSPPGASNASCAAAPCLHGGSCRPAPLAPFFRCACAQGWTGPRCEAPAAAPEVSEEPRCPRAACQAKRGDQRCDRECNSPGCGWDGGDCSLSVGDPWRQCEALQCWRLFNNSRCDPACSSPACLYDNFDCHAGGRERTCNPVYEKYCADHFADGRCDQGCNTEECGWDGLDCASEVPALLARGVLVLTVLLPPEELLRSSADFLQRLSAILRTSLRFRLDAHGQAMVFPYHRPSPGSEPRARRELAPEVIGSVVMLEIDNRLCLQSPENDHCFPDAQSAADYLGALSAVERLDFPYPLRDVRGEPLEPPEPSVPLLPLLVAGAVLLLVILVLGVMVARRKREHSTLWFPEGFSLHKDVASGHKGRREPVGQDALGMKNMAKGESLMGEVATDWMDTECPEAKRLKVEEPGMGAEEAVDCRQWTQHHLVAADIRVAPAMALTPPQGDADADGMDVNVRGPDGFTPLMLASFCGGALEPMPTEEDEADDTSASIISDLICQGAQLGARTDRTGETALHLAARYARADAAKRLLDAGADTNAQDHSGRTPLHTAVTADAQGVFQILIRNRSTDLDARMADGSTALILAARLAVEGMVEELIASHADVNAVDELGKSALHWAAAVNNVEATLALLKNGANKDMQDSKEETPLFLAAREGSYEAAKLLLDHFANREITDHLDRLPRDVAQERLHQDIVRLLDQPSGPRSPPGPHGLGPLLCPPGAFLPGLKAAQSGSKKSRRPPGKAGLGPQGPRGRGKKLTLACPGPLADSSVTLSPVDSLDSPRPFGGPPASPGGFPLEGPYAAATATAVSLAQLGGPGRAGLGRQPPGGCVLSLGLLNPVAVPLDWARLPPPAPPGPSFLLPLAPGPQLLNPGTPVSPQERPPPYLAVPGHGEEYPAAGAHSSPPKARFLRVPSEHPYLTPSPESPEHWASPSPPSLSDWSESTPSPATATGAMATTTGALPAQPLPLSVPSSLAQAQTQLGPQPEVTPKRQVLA

Turning to `COC(=O)c1c(CC[C@@H](CO)NC(=O)N[C@H](Cc2ccccc2)Cn2cc(-c3ccccc3N)nn2)oc(C(C)=O)c1C(=O)OC`, the composite z-score turned out to be 1.19 in assay [1]; 1.05 in assay [5]; 0.323 in assay [7]; 0.173 in assay [8]; 0.492 in [9]; 0.195 in [10]. Besides, the z-score in [2] is -0.231 (inactive); in [3] it was -1.15 (inactive); in assay [4], 0.2 (inactive); in assay [6] it was 0.382 (inactive).

As for `COc1ccccc1CN1C(=O)c2ccccc2[C@@H](C(=O)NCC(F)(F)F)[C@@H]1c1ccc(CO)cc1`, the composite z-score in assay [1] is 1.55; in assay [5], 2.37; in assay [7], -0.107; in [8], 1.11; in [9], 1.06; in [10], -0.179. In addition, the z-score in [2] was 0.21 (inactive); in assay [3] it was 0.74 (inactive); in assay [4] it was -0.296 (inactive); in [6], 1.49 (inactive).

For `O=C(NN=C1C[C@@H](O)[C@@H](O)[C@@H]2[C@@H]3C(=O)N(c4ccc(F)cc4F)C(=O)[C@@H]3CC[C@@H]12)OCc1ccccc1`, the composite z-score was -0.127 in assay [1]; 1.03 in assay [5]; -0.11 in assay [7]; -0.0944 in assay [8]; 0.57 in [9]; -0.0616 in assay [10]. In addition, the z-score in [2] was 0.615 (inactive); in assay [3], 0.664 (inactive); in assay [4], -0.442 (inactive); in [6], 0.203 (inactive).

Consider `C[C@@H]1C=CCC(=O)OC[C@H](C)C(=O)N[C@@H](C)C(=O)OC1`, for which the composite z-score in [1] was 0.552; in [5] it was -0.412; in assay [7], -0.293; in [8] it was 0.828; in assay [9] it was 0.254; in [10], 0.0886. Moreover, the z-score in [2] was 0.664 (inactive); in assay [3] it was 0.406 (inactive); in assay [4], -0.113 (inactive); in assay [6], 0.715 (inactive).

On to `CCc1cc2c(nc1CC)CCN(CCC(C)=NOC[C@@H](O)COCc1ccco1)C2`, for which the composite z-score in [1] was 1.54; in assay [5] it was -1.51; in assay [7] it was 0.469; in assay [8], 1.68; in assay [9], 1.05; in assay [10] it was 0.441. The z-score was -0.907 (inactive) in assay [2], -0.871 (inactive) in [3], -0.935 (inactive) in assay [4] and 0.903 (inactive) in assay [6].

Regarding `CCN1C(=O)[C@H]2[C@H]3[C@H](O)[C@H](O)CC(=NOCC=C(C)CCC=C(C)C)[C@H]3CC[C@H]2C1=O`, the composite z-score in assay [1] is 1.56; in [5] it was 1.52; in assay [7], -0.0355; in assay [8], 1.32; in assay [9] it was 1.13; in [10], 0.186. For the same compound, the z-score in assay [2] was -0.541 (inactive); in [3] it was 0.0853 (inactive); in assay [4], -1.11 (inactive); in assay [6] it was 0.707 (inactive).

Turning to `[N-]=[N+]=Nc1ccccc1C[C@@]1(C(N)=O)N=C(c2ccc(OCCCO)cc2)O[C@@H]1c1ccccc1`, the composite z-score in assay [1] was 0.683; in assay [5], 2.06; in assay [7] it was 0.316; in assay [8] it was -0.754; in assay [9], 0.156; in [10], -0.0455. Besides, the z-score was -0.501 (inactive) in assay [2], -0.371 (inactive) in assay [3], -0.481 (inactive) in assay [4] and 0.0722 (inactive) in assay [6].

Consider `CCOC(=O)[C@H](CC(C)C)NC(=O)CCC1CC(OC(=O)NCCc2ccc(F)cc2)CC2(CCCC(COC(=O)NCc3ccccc3)O2)O1` (stereo not given in full), for which the composite z-score in [1] is 1.57; in assay [5], 2.24; in assay [7], -0.0778; in assay [8], 1.46; in assay [9], 0.828; in [10] it was 0.0338. Besides, the z-score in assay [2] is -0.341 (inactive); in assay [3] it was -0.265 (inactive); in assay [4] it was 0.707 (inactive); in assay [6], -0.206 (inactive).

With `COC(=O)C1=C(C)N(Cc2ccccc2)[C@]23O[C@](C(=O)OC)(C(=O)N2[C@@H]1c1ccccc1)[C@H]1CCOC(=O)[C@H]13`, the composite z-score in [1] was 0.33; in assay [5], 0.257; in assay [7], -0.0638; in [8] it was 0.648; in assay [9], 1.07; in [10] it was -0.0152. The z-score in assay [2] is 0.828 (inactive); in assay [3], 0.494 (inactive); in [4], 1.71 (inactive); in assay [6], 0.308 (inactive).

For the compound `CC(C)[C@H](NC(=O)OC(C)(C)C)[C@@H](O)CC(=O)OC(C)(C)C`, the composite z-score was -1.84 in assay [1]; -1.63 in assay [5]; -0.22 in assay [7]; -0.531 in assay [8]; -0.904 in assay [9]; -0.29 in [10]. In addition, the z-score in assay [2] is -0.0351 (inactive); in [3], -0.379 (inactive); in [4] it was 0.596 (inactive); in assay [6], -0.809 (inactive).

For `Cc1cc2c(c(=O)o1)[C@H](O)[C@H]1O[C@H]1C2=O`, the composite z-score in assay [1] was 0.527; in [5], -0.186; in [7], -0.0569; in [8], 0.651; in assay [9], 0.312; in assay [10], -0.0007. The z-score in assay [2] was 0.228 (inactive); in assay [3], -4.24 (inactive); in assay [4] it was -0.643 (inactive); in [6] it was -1.02 (inactive).

As to `CCOC(=O)[C@H](Cc1ccccc1)NC(=O)CCC1CC(OC(=O)NCc2ccc3c(c2)OCO3)CC2(CCCC(COC(=O)NCc3cccc(C(F)(F)F)c3)O2)O1` (stereo not given in full), the composite z-score in assay [1] is 1.35; in assay [5], 0.735; in [7] it was -0.0383; in [8], 0.606; in assay [9], 1.11; in assay [10], 0.0293. Besides, the z-score in assay [2] was -0.594 (inactive); in [3] it was 0.926 (inactive); in assay [4], 0.287 (inactive); in assay [6] it was -1.29 (inactive).

For `CO[C@@H]1COC(=O)CCC[C@@H](C)[C@H](OC)COC(=O)CCC[C@H]1C`, the composite z-score in assay [1] is 0.408; in [5] it was -0.431; in assay [7] it was -0.234; in assay [8], 0.6; in assay [9], 0.636; in assay [10], -0.0967. In addition, the z-score in assay [2] is 0.376 (inactive); in assay [3], 0.852 (inactive); in [4], 0.294 (inactive); in assay [6] it was -0.0526 (inactive).

`COCCOC(=O)N1C(=O)[C@@]2(c3cc(C#Cc4ccc(OC)cc4)ccc31)[C@H](c1ccc(O)cc1)N1[C@H](c3ccccc3)[C@H](c3ccccc3)OC(=O)[C@H]1[C@@H]2C(N)=O`: the composite z-score in assay [1] is 1.55; in assay [5] it was 2.93; in assay [7], -0.145; in [8], 0.977; in assay [9], 1.1; in assay [10], 0.0026. The z-score in assay [2] is 0.0655 (inactive); in assay [3] it was -0.118 (inactive); in assay [4] it was -0.0092 (inactive); in assay [6], 0.04 (inactive).

As to `COCCCNC(=O)[C@@]1(Sc2ccc(C)cc2)CC(=O)N(Cc2ccccc2)[C@@H]1c1ccc(CO)cc1I`, the composite z-score was 0.785 in [1]; 0.936 in assay [5]; 0.556 in assay [7]; -1.53 in [8]; -1 in [9]; 0.0097 in assay [10]. Further, the z-score in assay [2] was -1.69 (inactive); in assay [3] it was -2.82 (inactive); in assay [4] it was 0.999 (inactive); in assay [6], 0.248 (inactive).

The values are drawn from PubChem BioAssay.
